Assay results from PubChem BioAssay AID1159580 (chemical genetic matrix, 2015).
In all, about 5,500 compounds went through this assay and about 2,000 (36%) were called active. Another 18% or so got no clear call; they are omitted. Cut-off read from the data, not from the text of the source: active = normalized growth mostly below about 0.91 (no sharp cut-off); inconclusive = no clear call, values can overlap the other calls; inactive = mostly above about 0.92. Some of the results follow.

Assay: chemical genetic growth profiling, strain panel (AID 1159580);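 note: tested at 20 µM; growth read once vehicle control cultures reached saturation at 30 °C; 1 = growth at the plate median or of vehicle wells; lower values mean less growth of the strain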
Settings: growth OD
[1] = S. cerevisiae deletion strains, locus YAL013W, strain DEP1, active compounds read low
[2] = S. cerevisiae deletion strains, locus YAL040C, strain CLN3, active compounds read low
[3] = S. cerevisiae deletion strains, locus YCL061C, strain MRC1 (second series), active compounds read low
[4] = S. cerevisiae deletion strains, locus YDR150W, strain NUM1, active compounds read low
[5] = S. cerevisiae deletion strains, locus YDR363W, strain ESC2, active compounds read low
[6] = S. cerevisiae deletion strains, locus YER002W, strain NOP16, active compounds read low
[7] = S. cerevisiae deletion strains, locus YGR078C, strain PAC10, active compounds read low
[8] = S. cerevisiae deletion strains, locus YJR075W, strain HOC1, active compounds read low
[9] = S. cerevisiae deletion strains, locus YMR263W, strain SAP30, active compounds read low
[10] = S. cerevisiae deletion strains, locus YNL153C, strain GIM3, active compounds read low
[11] = S. cerevisiae deletion strains, locus YNL175C, strain NOP13, active compounds read low
[12] = S. cerevisiae deletion strains, locus YNL197C, strain WHI3, active compounds read low
[13] = S. cerevisiae deletion strains, locus YNL224C, strain SQS1, active compounds read low
[14] = S. cerevisiae deletion strains, locus YOR083W, strain WHI5 (second series), active compounds read low
[15] = S. cerevisiae deletion strains, locus YPL055C, strain LGE1, active compounds read low
[16] = S. cerevisiae deletion strains, locus YGR229C, strain SMI1, active compounds read low
[17] = S. cerevisiae deletion strains, locus YNL128W, strain TEP1, active compounds read low
[18] = S. cerevisiae deletion strains, locus YNL322C, strain KRE1, active compounds read low
[19] = S. cerevisiae deletion strains, locus YPL241C, strain CIN2, active compounds read low
[20] = S. cerevisiae deletion strains, locus YBR229C, strain ROT2, active compounds read low
[21] = S. cerevisiae deletion strains, locus YDL101C, strain DUN1, active compounds read low
[22] = S. cerevisiae deletion strains, locus YEL061C, strain CIN8, active compounds read low
[23] = S. cerevisiae deletion strains, locus YHR030C, strain SLT2, active compounds read low
[24] = S. cerevisiae deletion strains, locus YHR087W, strain rtc3, active compounds read low
[25] = S. cerevisiae deletion strains, locus YJL187C, strain SWE1, active compounds read low
[26] = S. cerevisiae deletion strains, locus YJR043C, strain POL32, active compounds read low
[27] = S. cerevisiae deletion strains, locus YLR039C, strain RIC1, active compounds read low
[28] = S. cerevisiae deletion strains, locus YLR058C, strain SHM2 (second series), active compounds read low
[29] = S. cerevisiae deletion strains, locus YLR085C, strain ARP6, active compounds read low
[30] = S. cerevisiae deletion strains, locus YLR262C, strain YPT6, active compounds read low
[31] = S. cerevisiae deletion strains, locus YML094W, strain GIM5, active compounds read low
[32] = S. cerevisiae deletion strains, locus YMR219W, strain ESC1, active compounds read low
[33] = S. cerevisiae deletion strains, locus YNL298W, strain CLA4 (second series), active compounds read low
[34] = S. cerevisiae deletion strains, locus YNR030W, strain Alg12, active compounds read low
[35] = S. cerevisiae deletion strains, locus YPR135W, strain CTF4, active compounds read low

Measured: normalized growth

O=C(O)C1C2CCC(O2)C1C(=O)O (configuration not stated)
inactive: [1] 1.04 | [2] 0.983 | [3] 1 | [4] 1 | [5] 1 | [6] 0.996 | [7] 0.985 | [8] 1.02 | [9] 0.995 | [10] 1 | [11] 1.01 | [12] 0.998 | [13] 1.02 | [14] 1.06 | [15] 1.06

CC1(C(=O)O)C2CCC(O2)C1(C)C(=O)O (configuration not stated)
active: [6] 0.914 | [11] 0.904 | [12] 0.884 | [13] 0.914 | [14] 0.833
inactive: [2] 0.902 | [3] 0.984 | [5] 0.982 | [7] 0.985 | [16] 1 | [8] 1.03 | [17] 0.943 | [10] 0.886 | [18] 0.989 | [15] 1.04 | [19] 0.97

CCOC(=O)c1cc(C)nc(Sc2ccccc2)c1C#N
active: [1] 0.931 | [20] 0.889 | [21] 0.897 | [7] 0.763 | [24] 0.787 | [25] 0.854 | [26] 0.91 | [8] 0.573 | S. cerevisiae deletion strains, locus YKL190W, strain CNB1, active compounds read low 0.898 | [28] 0.858 | [32] 0.877 | [9] 0.907 | [10] 0.916 | [33] 0.785 | [18] 0.885 | [34] 0.746 | [19] 0.83
inactive: [4] 0.852 | [22] 0.917 | [23] 0.841 | [27] 0.895 | [29] 0.787 | [30] 0.86 | [31] 0.917 | S. cerevisiae deletion strains, locus YMR307W, strain GAS1, active compounds read low 0.754 | [15] 0.844 | [35] 1.12

CCOC(=O)COc1nc(-c2cccs2)cc(C(F)(F)F)c1C#N
inactive: [1] 0.995 | [20] 0.97 | S. cerevisiae deletion strains, locus YCL061C, strain MRC1, active compounds read low 1 | [21] 0.963 | [4] 0.975 | [22] 0.975 | [7] 0.978 | [16] 0.989 | [23] 0.827 | [24] 0.961 | [25] 0.966 | [26] 1.01 | [8] 0.979 | [27] 0.946 | [28] 0.972 | [29] 0.949 | [30] 0.991 | [31] 0.922 | [32] 0.988 | [9] 1.04 | [17] 0.982 | [10] 0.98 | [33] 0.932 | [18] 0.98 | [34] 0.967 | [15] 0.971 | [19] 1.08 | [35] 0.943 | S. cerevisiae strains, strain wild type, active compounds read low 0.965
